Shown are actives, neighbours in structure and some others; about 6.2% of the full set was active somewhere.
S2 tox – cell viability loss in ATXN counter-screen | 400,000 tested, 0.49% active | Potency, µM (highest dose often 56.7 µM), actives largely listed as cytotoxic | S2 cells (HEK-293 line with an ATXN2-luciferase reporter) viability, CellTiter-Fluor protease fluorescence, 24 h | AID 651635; further: nearly all actives have a fitted effect of over 40% in size
HT1080 IDH1KD tx – toxicity to HT-1080 IDH1 knockdown cells (counter line) | HT-1080 IDH1 knockdown viability, ATP luminescence, 48 h | Potency, µM (highest dose often 46.1 µM), actives largely listed as cytotoxic | 360,000 tested, 2% active
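Cytotoxicity counter-line: IDH1KD HT-1080, 48 h, CellTiter-Glo. Curves classed by r2, magnitude and activity.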
KB-3-1 cytotox – KB-3-1 parental cell cytotoxicity. KB-3-1 viability, CellTiter-Glo ATP luminescence, 72 h. Potency, µM (titrated, usually from 46.1 µM), hits mostly cytotoxic. 400,000 tested, 1.4% active. AID 1347075; further: nearly all actives have a fitted effect of over 60% in size
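Cells are dispensed, compounds pinned in, plates held at 37 °C for 72 h, then CellTiter-Glo is added and luminescence read after 10 minutes. Cell line: parental KB-3-1 in phenol-red-free DMEM, 10% FBS.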
HT1080-NT tox – kills 2HG-producing HT-1080-NT fibrosarcoma cells; 360,000 tested, 1.6% active; Potency, µM (series often up to 46.1 µM), most hits filed as cytotoxic; HT-1080-NT fibrosarcoma viability, CellTiter-Glo ATP luminescence, 48 h;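 further: NT is the 2HG producing partner of a matched IDH1 knockdown line; nearly all actives have a fitted effect of over 55% in size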
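Read-out is CellTiter-Glo luminescence after 10 minutes at room temperature, following 48 hours' compound treatment of HT-1080-NT cells (750 cells/well, RPMI, 5% FBS, 37 degrees C).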
KB-V1 cytotox – KB-V1 MDR subline cytotoxicity; Potency, µM (titrated, usually from 46.1 µM), actives largely listed as cytotoxic; AID 1347076; 400,000 tested, 3.4% active; KB-V1 MDR cells viability, CellTiter-Glo, 72 h; further: nearly all actives have a fitted effect of over 60% in size
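Compound-treated KB-V1 multidrug-resistant cells, 72 h, 37 degrees C; viability by CellTiter-Glo. Fitted qHTS curves give the values.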
ATXN2 expr inh – ATXN2 expression inhibition. HEK-293 ATXN2-luciferase reporter, luminescence, 24 h. Potency, µM (series often up to 57 µM), usual class: inhibitors. 360,000 tested, 0.72% active. AID 1745845; further: nearly all actives have a fitted effect of over 55% in size
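qHTS (up to 57 uM final) was run with 24 h compound exposure of reporter cells at 37 °C. Each well was multiplexed: SteadyGlo luminescence measured ATXN2-luciferase expression after a fluorogenic Gly-Phe-AFC viability readout (25 uM final).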
A number is an active result; i = inactive; ? = inconclusive; nt = no result given; [ ] = remark or other dose. The call rests on the fitted dose curve; in most records, active means well fitted curve in the direction sought with a large enough effect; inconclusive means small, poorly fitted or top-dose-only effect, or another doubt; inactive means no such curve, though single readings can be large; an effect the other way counts as inactive or inconclusive.

SMILES	S2 tox	HT1080 IDH1KD tx	KB-3-1 cytotox	HT1080-NT tox	KB-V1 cytotox	ATXN2 expr inh
CCOc1ccc2ncc3c(-c4ccc(C)cc4)nn(-c4cccc(F)c4)c3c2c1	i	nt	i	nt	i	i
Cc1nn(-c2ccccc2)c2c1N(CCCC(=O)NCc1ccccc1)C(=O)CS2	?	nt	?	nt	16µM	i
CCC(C)(C)c1ccc(OCCCC[n+]2ccc(C)cc2)c(C(C)(C)CC)c1	?	?	12µM	?	i	20µM
Cc1ccc(C(=O)N/C(=C/c2ccc(-c3ccc([N+](=O)[O-])cc3)o2)C(=O)NCCCN(C)C)cc1	nt	?	i	23µM	i	?
Cc1nc(C)c(C(=O)N/N=C/c2cc(Br)ccc2O)s1	?	2.06µM	i	?	i	nt
CCc1nnc2n1N=C(c1ccc(OC)cc1)CS2	i	?	23.1µM	?	16.4µM	i
CC1=CC(=O)N(c2ccc(C)cc2)C1c1ccc(Cl)cc1 (stereo not given)	i	i	i	i	i	i
Cc1ccc(S/C=C\C(=O)c2ccccc2)cc1	22µM	13µM	i	22µM	?	?
COc1ccc(-c2cccc(-c3cc(=O)oc4cc(OC)cc(OC)c34)c2)cc1	i	0.58µM	0.65µM	?	1.2µM	i
CC(C)c1ccc(NC(=O)Nc2nc(C(N)C(C)C)cs2)cc1 (stereo not given)	?	?	?	21µM	?	?
C/C(=N/NC(=O)c1ccncc1)C(=O)O	i	nt	nt	nt	nt	i
Cc1ccc(/C=[N+](\[O-])c2ccc(N(C)C)cc2)c2nsnc12	?	i	i	20.6µM	i	?
CC(=O)Oc1ccc(C(=C2CCCCC2)c2ccc(OC(C)=O)cc2)cc1	i	nt	nt	nt	nt	i
CCn1c(C)c(C)c2cc(C(=O)NCc3cccc(C)c3)ccc21	nt	nt	i	nt	i	nt
C=CCNC(=O)/C(=C\c1ccc2c(c1)OCO2)NC(=O)c1ccc(Br)cc1	i	i	i	i	23µM	i
O=C(c1ccc(Br)cc1)c1cc(-c2ccccn2)c(N2CCOCC2)s1	i	i	i	i	4.11µM	i
COCCCNC(=O)Cc1c(C)c2c(cc(C)c3c(C(C)(C)C)coc32)oc1=O	i	2.91µM	5.17µM	4.11µM	5.17µM	i
Cc1ccc(NC(=O)c2sc3ncnc(N4CCN(c5ccccn5)CC4)c3c2C)c(C)c1	?	i	i	i	i	i
CS(=O)(=O)N(Cc1ccc(Cl)cc1)c1ccc(C(=O)Nc2cccnc2)cc1	i	?	?	i	21µM	i
CS(=O)(=O)c1ccc(Nc2nc(C(N)COCc3ccccc3)cs2)cc1 (stereo not given)	i	i	i	i	i	i
CCCCc1c(-c2ccccc2OC)ncn1CCc1ccc(OC)cc1	nt	?	?	16µM	9.2µM	?
COc1cccc(CN2C(=O)NC(C)(C3CCN(Cc4cccc(O)c4)CC3)C2=O)c1OC (stereo not given)	i	nt	nt	nt	nt	nt
CCOCCCn1c(=N)c(C(=O)NC(C)c2ccccc2)cc2c(=O)n3cccc(C)c3nc21 (stereo not given)	nt	nt	?	nt	?	i
COC(=O)C1CCN(c2nc(CN(C)C3CCOC3)nc3cc(OC)c(OC)cc23)CC1 (stereo not given)	i	nt	nt	nt	nt	nt
CC(=O)OC(C)(C)/C=C/C(=O)[C@](C)(O)C1[C@H](O)C[C@@]2(C)C3CC=C4C(C=C(O[C@@H]5O[C@H](CO)[C@@H](O)[C@H](O)[C@H]5O)C(=O)C4(C)C)[C@]3(C)C(=O)C[C@]12C (stereo not given in full)	?	23µM	?	?	?	i
SMILES	S2 tox	HT1080 IDH1KD tx	KB-3-1 cytotox	HT1080-NT tox	KB-V1 cytotox	ATXN2 expr inh
CCCCCn1c2c(c(=N)c3ccccc31)CCC2	i	2.9µM	3.7µM	?	?	?
Cc1nnsc1C(=O)Oc1ccc(Cl)cc1	i	nt	i	nt	i	i
Cc1cc(C)c(S(=O)(=O)Nc2cccc3nsnc23)c(C)c1	i	i	18µM	i	15µM	i
CCN1CCc2c(OCC(=O)N3N=C(c4cccs4)CC3c3ccc(F)cc3)cccc2C1=O (stereo not given)	i	?	?	?	?	?
C=CCOc1cccn2c(N(C=O)Cc3ccccc3)c(CC)nc12	i	i	i	i	i	i
CCc1cc(-c2n[nH]c(=S)n2-c2ccccc2C)cs1	i	?	i	11µM	18µM	i
O=S(=O)(Nc1ccc(C(O)(C(F)(F)F)C(F)(F)F)cc1)c1ccc(Cl)c2nonc12	nt	15µM	?	21µM	?	18µM
COc1ccc2nc3sc(C(=O)NCCCN4CCc5ccccc5C4)cc3cc2c1	?	i	i	i	5.8µM	i
CCOc1cc(/C=N/Nc2nc(-c3cccc(S(=O)(=O)N4CCCC4)c3)cs2)ccc1O	nt	i	i	i	13µM	?
CCOc1ccc2c(c1)c(=O)c(S(=O)(=O)c1ccc(CC)cc1)cn2Cc1cccc(Cl)c1	i	nt	i	nt	i	i
CCN(CC)C(=O)CSc1nnc(-c2ccccc2)c(-c2ccccc2)n1	i	i	i	i	3.3µM	i
